MITF act – activators of MITF-driven TRPM1 promoter activity in SK-MEL-5 cells. AID 588334. activation, % at 12.5 µM. hit rate 0.75% among 300,000. SK-MEL-5 TRPM1-promoter luciferase, 24 h; % of positive control, neutral wells = 0;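 active = mean activation of at least 80% with every replicate also reaching 80%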
EWS-Fli inh – EWS/Fli transcriptional activity inhibition. A673 NR0B1-luciferase reporter, viability-normalised. inhibition, % at 12.6 µM. hit rate 0.67% among 350,000. AID 651661;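 active = mean inhibition of at least 50% after viability correction, with every replicate also passing that limit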;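 note: firefly luciferase signal divided by Alamar Blue viability fluorescence both relative to DMSO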
PAX8 reporter – lowers PAX8-driven luciferase in RMG-I cells; RMG-I TPO-luciferase reporter, SteadyGlo, 24 h; inhibition, % at 12.6 µM; hit rate 1.2% among 360,000;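 active = mean replicate inhibition at least 60% with every replicate also reaching 60%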;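 note: luciferase light reporting Pax8 driven TPO promoter activity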
esBAF inh – inhibitors of esBAF chromatin remodeling in mouse ES cells. Bmi1-luciferase knock-in reporter, 24 h; 100% = twice the neutral-well signal. reporter increase, % at 12.5 µM. hit rate 2% among 350,000. AID 602393; in the data active = activation above about 40%;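 note: a rise in the Bmi1 reporter signal indicates esBAF inhibition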
MITF TRPM1 inh – MITF TRPM1 promoter inhibition in SK-MEL-5 cells. SK-MEL-5 TRPM1 promoter luciferase, 24 h. inhibition, % at 12.5 µM. hit rate 0.83% among 330,000. AID 488899;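 active = mean inhibition across replicates of 60% or more, whatever share of single replicates reaches that level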
Wnt bcat act – activates Wnt/beta-catenin signaling in a reporter cell assay; activator, plate reader; hit rate 1.2% among 300,000; activation, % at 9.35 µM; in the data active = activation above about 30%, passing the limit was not always enough
Large screens that a line does not name were inactive. This is a sample that favours compounds with a hit; in the whole collection about 4% have one here.

C[C@H]1CN([C@@H](C)CO)C(=O)c2c(c3ccccc3n2C)-c2ccccc2CO[C@@H]1CN(C)Cc1ccc(-c2ccccc2)cc1	PAX8 reporter 82 (no result: MITF act, esBAF inh, MITF TRPM1 inh, Wnt bcat act)
CCn1cnc2cc(NCc3ccc(Cl)cc3)ccc21	esBAF inh 55, Wnt bcat act 34
Cc1ccc(/C=C/c2nnc(-c3ccccc3)o2)cc1	none (no result: EWS-Fli inh, PAX8 reporter, Wnt bcat act)
O=C(Nc1nc2ccccc2s1)c1c(F)cccc1Cl	esBAF inh 52
O=C(Oc1c(CN2CCOCC2)cc(Cl)c2cccnc12)c1cccs1	PAX8 reporter 71, MITF TRPM1 inh 69, Wnt bcat act 47
Clc1ccc(-c2nc(-c3ccccn3)no2)cc1Cl	none (no result: EWS-Fli inh, PAX8 reporter, Wnt bcat act)
CCN=c1scc(-c2ccco2)n1/N=C/c1ccc(O)cc1	none (no result: MITF act, EWS-Fli inh, PAX8 reporter, Wnt bcat act)
CCOc1cccc(-c2c(C(=O)N/N=C(\C)c3ccncc3)nnn2-c2nonc2N)c1	none
Cc1cc(C(=O)O)ccc1-c1ccc(/C=C2\SC(=O)N(CC(=O)Nc3ccc4c(c3)OCO4)C2=O)o1	none (no result: EWS-Fli inh)
C[C@H](CO)N1C[C@H](C)[C@@H](CN(C)C(=O)Cc2ccccc2)OCc2ccccc2-c2c(n(C)c3ccccc23)C1=O	PAX8 reporter 66 (no result: MITF act, MITF TRPM1 inh, Wnt bcat act)
COc1ccc2c3c([nH]c2c1)[C@H](CO)N(C(=O)C1CCCC1)CC31CCN(S(C)(=O)=O)CC1	none (no result: MITF act, esBAF inh, MITF TRPM1 inh, Wnt bcat act)
CCC(=O)Nc1ccc2c(c1)ncn2-c1ccc(OC)cc1	none (no result: EWS-Fli inh, Wnt bcat act)
CCOc1ccc(/C=N/NC(=O)CC(=O)NCc2ccccc2)cc1	none (no result: esBAF inh)
C[C@H](CO)N1C[C@H](C)[C@H](CN(C)CC2CC2)OCCCC[C@H](C)Oc2ccc(NC(=O)Nc3cccc4ccccc34)cc2C1=O	none (no result: MITF act, MITF TRPM1 inh, Wnt bcat act)
CN1\C(=C/C=C/C=C/C=[N+](C)C)C(C)(C)c2ccccc21	EWS-Fli inh 66 (no result: esBAF inh)
COc1ccc2c(C(=O)c3ccc(C)cc3)n(Cc3ccc(C(N)=O)cc3)[n+]([O-])c2c1	esBAF inh 101, Wnt bcat act inconclusive
Fc1ccccc1CSc1ccc(-c2ccco2)nn1	MITF act 95 (no result: esBAF inh)
C[C@H](CO)N1C[C@H](C)[C@@H](CN(C)S(=O)(=O)c2ccccc2)Oc2ccc(NC(=O)Cc3cn(C)c4ccccc34)cc2C1=O	none (no result: MITF act, MITF TRPM1 inh, Wnt bcat act)
O=[N+]([O-])c1ccc(NN=Cc2ccccc2O)nc1	none
c1ccc(-n2ncc3c(NCCN4CCOCC4)ncnc32)cc1	esBAF inh 46.9, Wnt bcat act 47.2 (no result: EWS-Fli inh)
O=C(Cc1ccccc1)N[C@H]1C=C[C@@H](CC(=O)N2CCOCC2)O[C@@H]1CO	none (no result: MITF act, MITF TRPM1 inh, Wnt bcat act)
CCn1ccc(C(=O)Nc2ccc(Cl)cn2)n1	esBAF inh 48, Wnt bcat act 32 (no result: MITF act, MITF TRPM1 inh)
C[C@@H]1CCCCO[C@H](CN(C)S(=O)(=O)c2ccccc2)[C@H](C)CN([C@@H](C)CO)C(=O)c2cc(NC(=O)c3ccncc3)ccc2O1	none (no result: MITF act, MITF TRPM1 inh, Wnt bcat act)
COc1ccccc1C(=O)Nc1nc2ccc(S(C)(=O)=O)cc2s1	esBAF inh 49 (no result: EWS-Fli inh, PAX8 reporter, Wnt bcat act)
Oc1ccc(N=Nc2ccccc2)cc1	MITF act 91.0, Wnt bcat act 34.4
Cc1cc(Cl)c2oc(C(=O)N3CCN(c4cnccn4)CC3)c(C)c2c1	none (no result: MITF act, esBAF inh, MITF TRPM1 inh)
O=C(NC1CCCC1)c1cc(-c2ccccc2Cl)on1	Wnt bcat act inconclusive
CCc1ccc(CNc2ccc3c(c2)ncn3C)cc1	Wnt bcat act inconclusive (no result: PAX8 reporter, esBAF inh)
C[C@H]1CN([C@@H](C)CO)S(=O)(=O)c2ccc(-c3cccnc3)cc2O[C@H]1CN(C)CC1CCOCC1	none (no result: MITF act, MITF TRPM1 inh, Wnt bcat act)
Cc1nnc(Sc2cc(NCCO)c([N+](=O)[O-])c3nonc23)s1	MITF TRPM1 inh 67 (no result: esBAF inh)
CCCCCc1cc(=O)oc2c(C(CCN(CC)CC)c3ccc(N(C)C)cc3)c(OC)cc(OC)c12 (stereo not drawn)	PAX8 reporter inconclusive, MITF TRPM1 inh 89
O=C(Nc1nc(=O)c2ccccc2s1)c1ccc(Cl)cc1	none (no result: MITF act, EWS-Fli inh, PAX8 reporter)
CC(C)NC(=O)N(C)C[C@H]1OCCCC[C@@H](C)Oc2ccc(NC(=O)Nc3ccc(C(F)(F)F)cc3)cc2C(=O)N([C@@H](C)CO)C[C@H]1C	PAX8 reporter 89 (no result: MITF act, MITF TRPM1 inh, Wnt bcat act)
C[C@H]1CN([C@@H](C)CO)C(=O)c2cc(NS(=O)(=O)c3cccs3)ccc2O[C@@H]1CN(C)Cc1ccc(Cl)c(Cl)c1	none (no result: MITF act, MITF TRPM1 inh, Wnt bcat act)
N=C(N)CCCOc1ccccc1-c1ccccc1	PAX8 reporter 63 (no result: esBAF inh)
COc1ccccc1N/C(=N/S(=O)(=O)c1ccc(Cl)cc1)c1ccccc1	none (no result: EWS-Fli inh, PAX8 reporter, Wnt bcat act)
Cc1ccccc1NC(=S)N/N=C/C(C)c1ccccc1 (stereo not drawn)	none
